Shown are actives, neighbours in structure and some others; about 11% of the full set was active somewhere.
USP28 inh: human USP28 deubiquitinase inhibition; Q96RU2; 47,000 compounds, 3% hits; AID 1645857; inhibition, % at 25 µM; purified USP28, Ub-rhodamine cleavage fluorescence, 30 min
USP30 inh: inhibitors of human USP30 deubiquitinase; purified USP30, Ub-rhodamine cleavage fluorescence; inhibition, % at 25 µM; 47,000 compounds, 5.3% hits; AID 1645860
USP17 block: blocks human USP17 ubiquitin-rhodamine cleavage; inhibition, % at 50 µM; 47,000 compounds, 6.5% hits; AID 1645855; purified USP17, Ub-rhodamine cleavage fluorescence, 3 h
Target sequence (A8MUK1 whole entry, looked up): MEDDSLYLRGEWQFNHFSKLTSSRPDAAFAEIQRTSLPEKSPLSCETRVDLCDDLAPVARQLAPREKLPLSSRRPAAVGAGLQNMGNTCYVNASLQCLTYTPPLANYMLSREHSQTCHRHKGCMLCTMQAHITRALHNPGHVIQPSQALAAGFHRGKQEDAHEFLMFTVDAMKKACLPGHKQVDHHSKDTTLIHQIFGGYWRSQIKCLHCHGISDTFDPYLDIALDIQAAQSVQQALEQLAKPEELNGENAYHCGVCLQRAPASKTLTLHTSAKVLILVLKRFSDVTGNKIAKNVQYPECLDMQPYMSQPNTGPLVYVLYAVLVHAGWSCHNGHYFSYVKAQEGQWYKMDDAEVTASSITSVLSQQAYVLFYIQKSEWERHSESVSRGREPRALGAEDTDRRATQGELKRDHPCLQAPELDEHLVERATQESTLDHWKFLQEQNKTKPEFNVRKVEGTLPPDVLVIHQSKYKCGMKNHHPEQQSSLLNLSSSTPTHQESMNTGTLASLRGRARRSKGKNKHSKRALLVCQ
An asterisk follows results filed as active; x = not tested or not shown. Cut-off read from the data, not from the text of the source: active = inhibition above about 30%; inactive = the rest.

SMILES	USP28 inh	USP30 inh	USP17 block
CCOC(=O)c1ccc(NC(=O)CN2C(=O)CSCC2=O)cc1	-10	-27	-22
O=C(Cn1cnc2cc([N+](=O)[O-])ccc2c1=O)Nc1ccc2c(c1)OCCO2	14	-26	-3
O=C(Nc1ccc(Oc2ccccc2)cc1)c1c(F)cccc1Cl	27	15	-2
Clc1ccccc1CSc1nnc(C2CCCCC2)n1Cc1ccccc1	23	57*	37*
CCN1CC2(CC1=O)CN(C(C)=O)CCN(C(=O)Nc1cccc(OC)c1)C2 (configuration not stated)	8	12	6
Cc1ccccc1CCC(=O)N1CC[C@@H]2CN(CC(C)C)S(=O)(=O)[C@@H]2CC1	-11	-4	-22
Cc1cccc(NC(=O)CCCc2nnc3c(=O)n(-c4cccc(F)c4)ccn23)c1	-9	-7	-37
O=C(c1cccc(Cl)c1)N1CCN(c2cc(-c3cccnc3)[nH]n2)CC1	-8	-22	-19
O=C(Cn1c(COc2ccccc2)nc2ccccc21)Nc1cc(Cl)ccc1Cl	6	0	9
CCC(C(=O)Nc1cccc2nsnc12)c1ccccc1 (configuration not stated)	7	-7	10
Cc1noc(C)c1C(=O)Nc1cccc(-c2nc3ccccc3[nH]2)c1	-4	8	10
CC1Oc2ccccc2C(=O)N(Cc2ccc(F)cc2)C1=O (configuration not stated)	18	9	10
CC(C)(C)c1ccc(Oc2coc3cc(OCC(=O)O)ccc3c2=O)cc1	6	3	3
NC(=O)c1cccc(-c2nccnc2C2CCCN(C3CCCC3)C2)c1 (configuration not stated)	10	17	15
Cc1ccc(C(=O)NCCc2nc(-c3ccc4c(c3)OCO4)n[nH]2)cc1F	16	69*	47*
Cc1ccccc1-n1nnnc1C1(Nc2cc([N+](=O)[O-])ccc2O)CCCCC1	16	3	11
CC1Cc2ccccc2N1C(=O)CSc1nncn1-c1ccccc1 (configuration not stated)	4	11	3
COc1ccc(C(=O)Nc2cccc(N3CCCCC3=O)c2)cc1	10	8	-3
NS(=O)(=O)c1ccc(NC(=O)Cn2cnc3cc([N+](=O)[O-])ccc3c2=O)cc1	41*	20	59*
O=C1CC(O)C(C2=CC(=O)c3c(O)cccc3C2=O)O1 (configuration not stated)	83*	8	71*
Cc1ccc(Nc2nc(NCCN3CCOCC3)nc3c2cnn3C)cc1C	-11	-4	-10
COc1cc(-c2noc(-c3ccccc3C)n2)ccc1OCC(=O)NC(C)C	9	33*	21
Cc1ccc2oc(C(=O)NCC3(N4CCN(C)CC4)CCCCC3)c(C)c2c1	8	13	-5
COc1ccccc1OCc1nnc(SCC(=O)c2ccc(F)cc2)n1C	-4	0	0
O=C(c1ccc2c(c1)ncn2-c1cccc(F)c1)N1CCOCC1	2	15	-15
SMILES	USP28 inh	USP30 inh	USP17 block
COc1cnc(-c2ccccn2)nc1Sc1ccc(C)cc1	19	60*	7
O=C(Cn1ncc2ccccc21)Nc1ccc(Br)cn1	39*	-21	5
Cn1c2ccccc2c(=O)c2c(=O)n(Cc3ccccc3)c(-c3ccccc3F)nc21	0	-15	66*
CN(C)C(=O)CO[C@@H]1CO[C@H]2[C@@H]1OC[C@@H]2Nc1nccc(-c2ccc3c(c2)OCO3)n1	6	6	3
Cc1ccc(NC(=O)NC2(c3noc(C)n3)CCCC2)cc1	-12	-29	x
O=C(CCn1cnc2c(cnn2-c2ccccc2)c1=O)N1CCCCC1	-17	-2	-6
COc1ccc(NC(=O)CSC2=NC3(CCCCC3)Nc3ccccc32)cc1	-6	-39	2
COc1ccc(Cn2ccc(-c3ccccc3)c(C#N)c2=O)cc1	20	21	16
O=C(CCc1nnc2ccc(N3CCCC3)nn12)N1CC=C(c2ccccc2)CC1	8	13	2
Cc1cc(C)n2ncc(C(=O)NCCc3ccc(Cl)cc3)c2n1	30*	-12	-5
CCCC(=O)Nc1ccc(SCc2nnc(-c3ccccc3)o2)cc1	66*	-3	1
Cc1noc(-c2ccc(SCC(=O)Nc3ccc(F)cc3)nc2)n1	-6	-12	-4
CC1(C)Cc2nc3sc4c(SCc5ccc(Br)cc5)ncnc4c3cc2CO1	-5	-14	-18
CC(=O)Nc1ccc(-n2cnc(C(=O)NC(C)c3ccccc3)c2)nc1 (configuration not stated)	10	19	64*
CC1(C)C=Cc2cc(O)ccc2O1	-3	-8	40*
